# Screening results deposited in PubChem by Broad Institute.
# Sampled rows, rich in hits. Any-hit rate of the full collection: about 0.53%.
# Yp Topo-I inh: inhibitors of Yersinia pestis topoisomerase I; Y. pestis Topo-I cleavage product accumulation, plate reader; activity, % at 10 µM; 360,000 compounds, 0.064% hits; AID 504884; in the data active means activity above about 50%, passing the limit was not always enough
# TcdB inh: inhibitors of Clostridioides difficile toxin B glycohydrolase; P18177; TcdB glycohydrolase enzymatic assay, plate reader; inhibition, % at 9.99 µM; 350,000 compounds, 0.24% hits; AID 652162; in the data active means inhibition above about 10%
# PrP UTR inh: suppresses PrP 5' UTR mRNA reporter expression; cell-based PrP 5' UTR mRNA reporter, plate reader; inhibition, % (no concentration beside the values); 340,000 compounds, 0.35% hits; in the data active means inhibition above about 52%; further: 0 = median of the neutral control wells
# BioA inh-1: BioA (M. tuberculosis) enzyme inhibition; purified M. tuberculosis BioA enzyme, plate reader; inhibition, % at 9.99 µM; 360,000 compounds, 0.096% hits; AID 602481; in the data active means inhibition above about 40%
# PrP UTR cherry: prion 5' UTR mRNA inhibition, cherry-pick retest; shares compounds with PrP UTR inh; cell-based prion protein 5' UTR reporter, plate reader; inhibition, % at 2.5 µM; 1,100 compounds, 48% hits; in the data active means inhibition above about 54%
# BioA inh-2: blocks M. tuberculosis BioA aminotransferase; shares compounds with BioA inh-1; purified BioA enzyme, plate reader, dose response; max activity, %; 310 tested, under 10 active; AID 651679;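 further: top concentration of the dilution series was 10 µM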
# Target sequence (P9WQ81 whole entry, looked up): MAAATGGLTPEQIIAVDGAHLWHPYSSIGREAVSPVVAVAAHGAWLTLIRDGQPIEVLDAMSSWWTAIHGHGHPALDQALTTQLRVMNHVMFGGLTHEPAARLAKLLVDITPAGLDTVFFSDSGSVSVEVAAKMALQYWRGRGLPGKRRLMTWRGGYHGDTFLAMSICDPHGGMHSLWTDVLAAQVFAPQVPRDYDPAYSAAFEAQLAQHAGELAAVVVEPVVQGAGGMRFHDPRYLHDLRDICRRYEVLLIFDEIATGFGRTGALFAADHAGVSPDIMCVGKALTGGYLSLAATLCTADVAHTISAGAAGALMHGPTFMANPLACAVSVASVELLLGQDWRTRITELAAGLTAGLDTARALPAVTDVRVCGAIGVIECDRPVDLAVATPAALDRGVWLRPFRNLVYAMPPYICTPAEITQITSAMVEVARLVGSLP
# HepG2 tox 2: cytotoxicity in HepG2 cells; plate reader; max activity, %; 310 tested, under 10 active; AID 651898; shares compounds with BioA inh-1
# 3T3 cytotox 5: kills NIH3T3 cells; AID 651900; 310 tested, under 10 active; activity change, negative = cytotoxicity, % at 26 µM; NIH3T3 cytotoxicity, plate reader; shares compounds with BioA inh-1
# The depositor's hits bear a star; i = inactive; . = no result given. Unless noted, how the calls were made is not given here.
SMILES,Yp Topo-I inh,TcdB inh,PrP UTR inh,BioA inh-1,BioA inh-2,HepG2 tox 2,3T3 cytotox 5,others
COc1ccc(OCC(=O)Nc2nccs2)cc1,-7,1,24,-2,.,.,.,
CC1CCCN(c2ccc(C(=O)Nc3cccnc3)cc2[N+](=O)[O-])C1 (configuration not stated),7,6,-48,54*,-7,5,-9,
C[C@@H]1CN([C@@H](C)CO)C(=O)Cc2cc(NC(=O)Cn3cnnn3)ccc2O[C@H]1CN(C)Cc1ccc2c(c1)OCO2,.,-1,.,56*,-6,i,-5,
COc1ccc([N+](=O)[O-])cc1C(=O)NC1CCN(Cc2ccccc2)CC1,-5,1,.,79*,5,29,1,
S=C(NCc1ccco1)Nc1cc(-c2ccccc2)[nH]n1,6,-1,62*,4,.,.,.,PrP UTR cherry=-4
COCC#Cc1ccc2c(c1)O[C@@H](CN(C)C)[C@@H](C)CN([C@H](C)CO)S2(=O)=O,.,0,.,9,.,.,.,
O=C(N/N=C1/CC2C=CCC12)c1ccc(Br)o1 (configuration not stated),1,-2,-33,1,.,.,.,
CC(=O)C[C@H](O)CC(=O)[C@@H]1OC(=O)CCCCCc2ccccc21,-5,1,90*,0,.,.,.,PrP UTR cherry=-51
CC(=O)N1[C@@H]2c3ccc(-c4cccnc4)c(=O)n3C[C@@H]2[C@@H](CO)[C@@H]1C(=O)NCc1ccccc1Cl,.,0,.,85*,9,i,-9,
CC(Oc1cc2oc(=O)c3c(c2cc1Cl)CCC3)C(=O)NCc1cccnc1 (configuration not stated),15,-2,-18,47*,-8,-20,-5,
Cc1cc(C)nc(NC(N)=NC(C)c2ccccc2)n1 (configuration not stated),.,1,.,.,.,.,.,
COC(=O)C[C@@H]1C[C@@H]2c3cc(NC(=O)Nc4ccc(OC)cc4)ccc3O[C@@H]2[C@@H](CO)O1,.,-2,.,.,.,.,.,
CCC1(c2ccccc2)NC(=S)N(c2ccc(C)cc2)N1 (configuration not stated),-13,5,76*,0,.,.,.,PrP UTR cherry=-52
O=C(C1CCCN(S(=O)(=O)c2cccnc2)C1)N1CCn2c1nc1ccccc12 (configuration not stated),4,0,6,46*,-5,11,2,
Cc1ccc(C(=O)N(Cc2ccco2)c2c(N)n(Cc3ccccc3)c(=O)[nH]c2=O)cc1,2,1,.,0,.,.,.,
CN(C)CC(C)(C)CNS(=O)(=O)c1ccc(OC(F)(F)F)cc1,-2,1,59*,.,.,.,.,PrP UTR cherry=2
O=C(c1ccccc1F)N1CC[C@@H]2[C@H]1c1cc(Br)ccc1N[C@@H]2CO,.,2,.,49*,4,i,6,
CN1C(=O)c2cc(NC(=O)c3cccc(F)c3)ccc2OC[C@H]2O[C@@H](CC(=O)NCc3ccccc3Cl)CC[C@H]21,.,1,.,1,.,.,.,
COc1ccc2c3c(n(C)c2c1)[C@@H](CO)N(C)CC31CN(S(=O)(=O)c2cccc(C)c2)C1,.,1,.,.,.,.,.,
COc1ccccc1NC(=O)/C=C\C(=O)O,-1,1,-18,1,.,.,.,
C[C@@H]1CN([C@H](C)CO)C(=O)c2cc(NS(=O)(=O)c3ccc(F)cc3)ccc2O[C@@H](C)CCCCO[C@@H]1CN(C)C(=O)CCCN(C)C,.,0,.,0,.,.,.,
CCC(=O)N1CCC2(CC1)CN(CC1CCOCC1)[C@H](CO)c1c2c2ccc(OC)cc2n1C,.,1,.,.,.,.,.,
O=[N+]([O-])c1ccc2nc(-c3ccc(Cl)cc3)[nH]c2c1,-26,5,-106,.,.,.,.,
CCOc1ccc(CCNC(=O)c2cnc(C)cn2)cc1OCC,5,0,-5,69*,-6,27,6,
O=C(Nc1ccc(Cl)c(-c2nc3ccccc3[nH]2)c1)c1cccnc1,6,.,-11,64*,23,22,-6,
SMILES,Yp Topo-I inh,TcdB inh,PrP UTR inh,BioA inh-1,BioA inh-2,HepG2 tox 2,3T3 cytotox 5,others
CC(=O)c1ccc(N2CCN(S(=O)(=O)c3c(C(=O)N4CCCC4)c(C)n(C)c3C)CC2)cc1,9,1,-3,42*,-3,-5,13,
COc1cccc(CN2CCC3(CC2)CN(C(=O)C2CC2)[C@H](CO)c2c3c3ccc(OC)cc3n2C)c1,.,0,.,.,.,.,.,
CO[C@@H]1CN(C)C(=O)c2cc(NS(=O)(=O)c3cn(C)cn3)ccc2OC[C@H](C)N(C)C[C@@H]1C,.,.,.,0,.,.,.,
COc1cccc(CNC(=O)c2ccc(NC(=O)C3=CSCCO3)cc2)c1,7,0,-14,48*,-7,18,2,
O=C(CSc1nc2c(c(=O)n1-c1ccc(Cl)cc1)SCC2)N1CCOCC1,4,1,10,56*,-7,-6,-4,
O=C(NCc1ccco1)c1ccc(-c2ccc3nccn3c2)cc1,6,1,.,48*,4,28,11,
CCNC(=O)[C@H]1[C@H](CO)[C@H]2Cn3c(ccc(-c4ccccc4)c3=O)[C@H]2N1C(=O)Cc1cccnc1,.,0,.,40*,-2,i,10,
C[C@H](CO)N1C[C@H](C)[C@@H](CN(C)C(=O)c2ccccn2)Oc2cc(C#Cc3ccc(F)cc3)ccc2S1(=O)=O,.,3,.,2,.,.,.,
CCOc1ccccc1C1CC(=O)Nc2cc(C)c(C)cc21 (configuration not stated),17,1,-10,-1,.,.,.,
CN(C)c1cccc(C(=O)OCC(=O)N(Cc2ccccc2)C2CCS(=O)(=O)C2)c1 (configuration not stated),-1,0,60*,0,.,.,.,PrP UTR cherry=-5
O=C(O)c1ccc(N/N=C/c2ccc3c(c2)OCO3)cc1,-2,-1,77*,.,.,.,.,PrP UTR cherry=65*
O=C(Nc1ccc2c(c1)OCCO2)C1CCCN1S(=O)(=O)c1ccc(Cl)cc1 (configuration not stated),12,.,-11,0,.,.,.,
C[C@@H]1CCCCO[C@H](CN(C)C(=O)c2ccccc2)[C@@H](C)CN([C@@H](C)CO)C(=O)c2cc(NC(=O)Nc3ccc(F)cc3)ccc2O1,.,0,.,-7,.,.,.,
COc1cc2cc(C#N)c(SCC(=O)N3CCOCC3)nc2cc1OC,-7,.,72*,-1,.,.,.,PrP UTR cherry=-29
COc1ccc(NC(=O)C/C(C)=N/NC(=O)c2ccncc2)c([N+](=O)[O-])c1,-7,-8,54*,-1,.,.,.,PrP UTR cherry=-17
Cc1cc(NC(=O)c2ccc(C)c([N+](=O)[O-])c2)no1,-1,0,-15,.,.,.,.,
COc1ccc(CNC(=O)C[C@@H]2CC[C@@H](NC(=O)c3ccc4c(c3)OCO4)[C@H](CO)O2)cc1,.,-1,.,-1,.,.,.,
COc1ccc(CN=C(Nc2ccccc2)SC2CC(=O)NC2=O)cc1 (configuration not stated),20,0,-40,.,.,.,.,
COc1ccc2nc3c(nc2c1)CCCC3,10,1,-50,0,.,.,.,
O=C(Nc1ccc2nccnc2c1)c1cnccn1,3,.,-36,48*,-9,12,-2,
